# Measured values as given in the supplement of paper PMC10503962.
# System: Trichuris muris adult worms
# Experiment: mean motility score (Paragon pixel variance) of adult worms (arbitrary units); higher = more motile worms, i.e. less anthelmintic effect; extreme values may be limits of the assay
# Settings: 100 µM; 24 h
# Summary of the method: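 Single adult Trichuris muris worms, collected from infected NOD SCID mice, were placed in 96-well plates with 100 μL RPMI-1640 plus antibiotics and drug at 100 μM (1% v/v DMSO), then kept at 37°C and 5% CO2 for 24 h. Plates were filmed on an automated phenotyping platform (200 frames, 100 ms apart). Motility score came from Paragon pixel-variance analysis, averaged across replicate wells. Each drug had three worms in three wells, run on three separate occasions, with vehicle and positive controls.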
row,SMILES,mean motility score
1,CC1(C)NC(=O)N(c2ccc([N+](=O)[O-])c(C(F)(F)F)c2)C1=O [nilutamide],1900
2,NS(=O)(=O)c1cc2c(cc1Cl)NC(CSCc1ccccc1)=NS2(=O)=O [benzthiazide],3040
3,CCCC(=O)O[C@]1(C(=O)COC(C)=O)CC[C@H]2[C@@H]3C[C@H](F)C4=CC(=O)C=C[C@]4(C)[C@@]3(F)[C@@H](O)C[C@@]21C [difluprednate],3520
4,CC(C)O [isopropyl alcohol],2760
5,CC(C)N=c1cc2n(-c3ccc(Cl)cc3)c3ccccc3nc-2cc1Nc1ccc(Cl)cc1 [clofazimine],3290
6,C[C@@](Cc1ccc(O)c(O)c1)(NN)C(=O)O [S-carbidopa],3900
7,CCCCNc1ccc(C(=O)OCCN(C)C)cc1 [tetracaine],4810
8,Cl.Clc1ccccc1CN1CCc2sccc2C1 [ticlopidine hydrochloride],663
9,CNC[C@H](O)c1ccc(O)c(O)c1 [epinephrine],3270
10,CNCC[C@H](Oc1cccc2ccccc12)c1cccs1.Cl [duloxetine hydrochloride],2.67
11,CC/C=C\C/C=C\C/C=C\C/C=C\C/C=C\C/C=C\CCC(=O)O [doconexent],4100
12,Cc1ccc(C(=O)Nc2ccc(CN3CCN(C)CC3)c(C(F)(F)F)c2)cc1C#Cc1cnc2cccnn12 [ponatinib],1760
13,CCOc1ccc2ccccc2c1C(=O)N[C@@H]1C(=O)N2[C@@H]1SC(C)(C)[C@@H]2C(=O)[O-].O.[Na+] [nafcillin sodium monohydrate],3570
14,CC(C)NCC(O)COc1cccc2[nH]ccc12 (stereo not drawn) [pindolol],4670
15,CC[C@H]1OC(=O)[C@H](C)[C@@H](O[C@H]2C[C@@](C)(OC)[C@@H](O)[C@H](C)O2)[C@H](C)[C@@H](O[C@@H]2O[C@H](C)C[C@H](N(C)C)[C@H]2O)[C@](C)(OC)C[C@@H](C)C(=O)[C@H](C)[C@@H](O)[C@]1(C)O [clarithromycin],2330
16,COCCCC/C(=N\OCCN)c1ccc(C(F)(F)F)cc1 [fluvoxamine],2670
17,CN(Cc1cnc2nc(N)nc(N)c2n1)c1ccc(C(=O)N[C@@H](CCC(=O)O)C(=O)O)cc1 [methotrexate],3700

row,SMILES,mean motility score
1,CCc1nc(N)nc(N)c1-c1ccc(Cl)cc1 [pyrimethamine],2930
2,C=C(c1ccc(C(=O)O)cc1)c1cc2c(cc1C)C(C)(C)CCC2(C)C [bexarotene],750
3,CCN(CC)CCOC(=O)C1(C2CCCCC2)CCCCC1.Cl [dicyclomine hydrochloride],4250
4,Cc1ccc(S(=O)(=O)O)cc1.Clc1cccc(Cl)c1NC1=NCCN1 [clonidine p-toluenesulfonic acid],3620
5,CC(C)(C)c1ccc(C(O)CCCN2CCC(C(O)(c3ccccc3)c3ccccc3)CC2)cc1 (stereo not drawn) [terfenadine],1
6,C=C(CC)C(=O)c1ccc(OCC(=O)O)c(Cl)c1Cl [ethacrynic acid],215
7,Cn1cnc2c(F)c(Nc3ccc(Br)cc3Cl)c(C(=O)NOCCO)cc21 [selumetinib],3500
8,CC(C)c1c(C(=O)Nc2ccccc2)c(-c2ccccc2)c(-c2ccc(F)cc2)n1CC[C@@H](O)C[C@@H](O)CC(=O)O [atorvastatin],2620
9,CC(=O)Oc1cc(C(C)C)c(OCCN(C)C)cc1C.Cl [moxisylyte hydrochloride],1780
10,CC[N+](C)(C)c1cccc(O)c1.[Cl-] [edrophonium chloride],2890
11,CCOC(=O)[C@H](CCc1ccccc1)N[C@@H](C)C(=O)N1[C@H](C(=O)O)C[C@@H]2CCC[C@@H]21 [ramipril],3060
12,OCCN(CCO)c1nc(N2CCCCC2)c2nc(N(CCO)CCO)nc(N3CCCCC3)c2n1 [dipyridamole],2870
13,CN(C)CCc1c[nH]c2ccc(C[C@H]3COC(=O)N3)cc12 [zolmitriptan],3180
14,CC(=O)c1c(C)c2cnc(Nc3ccc(N4CCNCC4)cn3)nc2n(C2CCCC2)c1=O [palbociclib],1970
15,Nc1ccccc1NC(=O)c1ccc(CNC(=O)OCc2cccnc2)cc1 [entinostat],2720
16,O=C(O)CNC(=O)c1ccccc1I [iodohippurate],3580
